Results from PubChem BioAssay AID1159580 (chemical genetic matrix, 2015).
Among all 5,500 compounds or so, about 2,000 (36%) were called active. Not shown: some 18% with an inconclusive outcome. Cut-off read from the data, not from the text of the source: active = normalized growth mostly below about 0.91 (no sharp cut-off); inconclusive = no clear call, values can overlap the other calls; inactive = mostly above about 0.92. Some of the results follow.

Assay: chemical genetic growth profiling, strain panel (AID 1159580);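 note: tested at 20 µM; growth read once vehicle control cultures reached saturation at 30 °C; 1 = growth at the plate median or of vehicle wells; lower values mean less growth of the strain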
Conditions: growth OD

Measured: normalized growth

COC(=O)[C@]1(C)CC[C@]2(C)CC[C@]3(C)C4=CC=C5C(=CC(=O)C(O)=C5C)[C@]4(C)CC[C@@]3(C)[C@@H]2C1
active: S. cerevisiae deletion strains, locus YJR043C, strain POL32, stronger effect = lower value 0.646 | S. cerevisiae deletion strains, locus YJR075W, strain HOC1, stronger effect = lower value 0.794 | S. cerevisiae deletion strains, locus YKL160W, strain elf1, stronger effect = lower value 0.702 | S. cerevisiae deletion strains, locus YKL190W, strain CNB1, stronger effect = lower value 0.712 | S. cerevisiae deletion strains, locus YKR001C, strain vps1, stronger effect = lower value 0.793 | S. cerevisiae deletion strains, locus YLL001W, strain dnm1, stronger effect = lower value 0.729 | S. cerevisiae deletion strains, locus YLL026W, stronger effect = lower value 0.887 | S. cerevisiae deletion strains, locus YLR027C, strain aat2, stronger effect = lower value 0.719 | S. cerevisiae deletion strains, locus YLR039C, strain RIC1, stronger effect = lower value 0.406 | S. cerevisiae deletion strains, locus YLR058C, strain SHM2, stronger effect = lower value 0.615 | S. cerevisiae deletion strains, locus YLR221C, strain rsa3, stronger effect = lower value 0.752 | S. cerevisiae deletion strains, locus YLR258W, strain gsy2, stronger effect = lower value 0.802 | S. cerevisiae deletion strains, locus YLR262C, strain YPT6 (second series), stronger effect = lower value 0.394 | S. cerevisiae deletion strains, locus YLR262C, strain YPT6, stronger effect = lower value 0.45 | S. cerevisiae deletion strains, locus YLR268W, strain sec22, stronger effect = lower value 0.832 | S. cerevisiae deletion strains, locus YLR320W, strain mms22, stronger effect = lower value 0.495 | S. cerevisiae deletion strains, locus YLR330W, strain CHS5, stronger effect = lower value 0.64 | S. cerevisiae deletion strains, locus YLR342W, strain FKS1 (second series), stronger effect = lower value 0.71 | S. cerevisiae deletion strains, locus YLR342W, strain FKS1, stronger effect = lower value 0.59 | S. cerevisiae deletion strains, locus YLR357W, strain rsc2, stronger effect = lower value 0.824 | S. cerevisiae deletion strains, locus YLR370C, strain arc18, stronger effect = lower value 0.797 | S. cerevisiae deletion strains, locus YLR418C, strain cdc73, stronger effect = lower value 0.383 | S. cerevisiae deletion strains, locus YML016C, strain PPZ1, stronger effect = lower value 0.781 | S. cerevisiae deletion strains, locus YML032C, strain rad52, stronger effect = lower value 0.873 | S. cerevisiae deletion strains, locus YML120C, strain ndi1, stronger effect = lower value 0.819 | S. cerevisiae deletion strains, locus YMR058W, strain fet3, stronger effect = lower value 0.115 | S. cerevisiae deletion strains, locus YMR125W, strain sto1, stronger effect = lower value 0.812 | S. cerevisiae deletion strains, locus YMR205C, strain PFK2, stronger effect = lower value 0.56 | S. cerevisiae deletion strains, locus YMR223W, strain ubp8, stronger effect = lower value 0.85 | S. cerevisiae deletion strains, locus YMR231W, strain pep5, stronger effect = lower value 0.863 | S. cerevisiae deletion strains, locus YMR263W, strain SAP30, stronger effect = lower value 0.803 | S. cerevisiae deletion strains, locus YNL067W, strain RPL9B, stronger effect = lower value 0.803 | S. cerevisiae deletion strains, locus YNL071W, strain lat1, stronger effect = lower value 0.347 | S. cerevisiae deletion strains, locus YNL128W, strain TEP1, stronger effect = lower value 0.548 | S. cerevisiae deletion strains, locus YNL209W, strain ssb2, stronger effect = lower value 0.454 | S. cerevisiae deletion strains, locus YNL233W, strain BNI4, stronger effect = lower value 0.811 | S. cerevisiae deletion strains, locus YNL248C, strain rpa49, stronger effect = lower value 0.887 | S. cerevisiae deletion strains, locus YNL271C, strain bni1, stronger effect = lower value 0.894 | S. cerevisiae deletion strains, locus YNL307C, strain MCK1, stronger effect = lower value 0.754 | S. cerevisiae deletion strains, locus YNL322C, strain KRE1, stronger effect = lower value 0.772 | S. cerevisiae deletion strains, locus YNR049C, strain mso1, stronger effect = lower value 0.878 | S. cerevisiae deletion strains, locus YNR052C, strain pop2, stronger effect = lower value 0.888 | S. cerevisiae deletion strains, locus YOL006C, strain TOP1, stronger effect = lower value 0.317 | S. cerevisiae deletion strains, locus YOL147C, strain pex11, stronger effect = lower value 0.91 | S. cerevisiae deletion strains, locus YOR061W, strain CKA2, stronger effect = lower value 0.744 | S. cerevisiae deletion strains, locus YOR069W, strain VPS5, stronger effect = lower value 0.836 | S. cerevisiae deletion strains, locus YOR070C, strain gyp1, stronger effect = lower value 0.678 | S. cerevisiae deletion strains, locus YOR080W, strain dia2, stronger effect = lower value 0.757 | S. cerevisiae deletion strains, locus YOR083W, strain WHI5, stronger effect = lower value 0.757 | S. cerevisiae deletion strains, locus YOR106W, strain vam3, stronger effect = lower value 0.574 | S. cerevisiae deletion strains, locus YOR144C, strain elg1, stronger effect = lower value 0.908 | S. cerevisiae deletion strains, locus YOR184W, strain ser1, stronger effect = lower value 0.645 | S. cerevisiae deletion strains, locus YOR265W, strain rbl2, stronger effect = lower value 0.747 | S. cerevisiae deletion strains, locus YOR270C, strain vph1, stronger effect = lower value 0.472 | S. cerevisiae deletion strains, locus YOR290C, strain snf2, stronger effect = lower value 0.515 | S. cerevisiae deletion strains, locus YPL051W, strain arl3, stronger effect = lower value 0.448 | S. cerevisiae deletion strains, locus YPL078C, strain atp4, stronger effect = lower value 0.65 | S. cerevisiae deletion strains, locus YPL240C, strain hsp82, stronger effect = lower value 0.81 | S. cerevisiae deletion strains, locus YPL241C, strain CIN2, stronger effect = lower value 0.898 | S. cerevisiae deletion strains, locus YPR163C, strain tif3, stronger effect = lower value 0.888 | S. cerevisiae deletion strains, locus YPR167C, strain met16, stronger effect = lower value 0.917 | S. cerevisiae deletion strains, strain wtn01, stronger effect = lower value 0.894 | S. cerevisiae strains, strain wild type, stronger effect = lower value 0.572
inactive: S. cerevisiae deletion strains, locus YKL009W, strain mrt4, stronger effect = lower value 1.06 | S. cerevisiae deletion strains, locus YKL068W, stronger effect = lower value 0.961 | S. cerevisiae deletion strains, locus YKL085W, strain MDH1 (second series), stronger effect = lower value 1.01 | S. cerevisiae deletion strains, locus YKL085W, strain MDH1, stronger effect = lower value 1.01 | S. cerevisiae deletion strains, locus YKR026C, strain gcn3, stronger effect = lower value 0.941 | S. cerevisiae deletion strains, locus YKR091W, strain srl3, stronger effect = lower value 0.995 | S. cerevisiae deletion strains, locus YLL041C, strain sdh2, stronger effect = lower value 0.929 | S. cerevisiae deletion strains, locus YLR102C, strain apc9, stronger effect = lower value 0.983 | S. cerevisiae deletion strains, locus YLR371W, strain rom2, stronger effect = lower value 0.948 | S. cerevisiae deletion strains, locus YLR384C, strain iki3, stronger effect = lower value 0.96 | S. cerevisiae deletion strains, locus YML124C, strain tub3, stronger effect = lower value 0.956 | S. cerevisiae deletion strains, locus YMR078C, strain ctf18, stronger effect = lower value 0.934 | S. cerevisiae deletion strains, locus YMR307W, strain GAS1, stronger effect = lower value 0.65 | S. cerevisiae deletion strains, locus YNL250W, strain rad50, stronger effect = lower value 0.934 | S. cerevisiae deletion strains, locus YNL298W, strain CLA4, stronger effect = lower value 0.957 | S. cerevisiae deletion strains, locus YNL322C, strain KRE1 (second series), stronger effect = lower value 0.978 | S. cerevisiae deletion strains, locus YOL012C, strain htz1 0.412 | S. cerevisiae deletion strains, locus YOR001W, strain rrp6, stronger effect = lower value 0.918 | S. cerevisiae deletion strains, locus YOR136W, strain idh2, stronger effect = lower value 0.961 | S. cerevisiae deletion strains, locus YOR316C, strain cot1, stronger effect = lower value 0.962 | S. cerevisiae deletion strains, locus YPL106C, strain sse1, stronger effect = lower value 0.854 | S. cerevisiae deletion strains, locus YPR119W, strain clb2, stronger effect = lower value 0.957 | S. cerevisiae deletion strains, locus YPR141C, strain kar3, stronger effect = lower value 0.943
